An excerpt weighted towards active compounds, which were near 2.3% of everything screened.
M1 ag: agonists of human M1 muscarinic receptor | P11229 | activation, % at 3 µM | CHO-K1 hM1, Fluo-8 calcium fluorescence, agonist mode; 0% DMSO, 100% acetylcholine EC100 | actives 0.33% (n = 360,000);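 active = activation above the run's mean compound activation plus 3 SD, cut at about 16% in these data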;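 also: peak over basal fluorescence ratio within a 140 s kinetic read after compound addition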
Target sequence (P11229 whole entry, looked up): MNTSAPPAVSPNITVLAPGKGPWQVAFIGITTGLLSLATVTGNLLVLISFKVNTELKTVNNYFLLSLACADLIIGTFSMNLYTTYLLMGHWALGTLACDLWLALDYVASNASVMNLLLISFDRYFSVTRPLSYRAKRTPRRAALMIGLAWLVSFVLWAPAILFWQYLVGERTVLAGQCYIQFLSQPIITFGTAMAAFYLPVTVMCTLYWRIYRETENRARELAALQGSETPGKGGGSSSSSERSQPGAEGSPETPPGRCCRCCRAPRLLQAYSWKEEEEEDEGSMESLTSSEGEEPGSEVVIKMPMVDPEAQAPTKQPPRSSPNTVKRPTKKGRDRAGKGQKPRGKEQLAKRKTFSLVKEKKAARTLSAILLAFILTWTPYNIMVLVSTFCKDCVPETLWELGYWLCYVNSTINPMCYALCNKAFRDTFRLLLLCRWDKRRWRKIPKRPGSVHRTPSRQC
CHRM1 antagonist: blocks human M1 muscarinic receptor; inhibition, % at 3 µM; actives 1.3% (n = 360,000); CHO-K1 hM1, Fluo-8 calcium fluorescence, ACh EC80 antagonist;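 active = percent inhibition above its own plate's cutoff, namely the mean of that plate's compound wells plus 3 SD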;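 also: peak over basal fluorescence ratio during 140 s after agonist addition; 0% = ACh EC80 plus DMSO and 100% = DMSO alone without agonist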
CHO-K1 Ca antag: M1 antagonist counterscreen hit in parental CHO-K1 cells; ATP-induced calcium, Fluo-8 fluorescence; inhibition, % at 3 µM; actives 0.6% (n = 360,000); AID 602250;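 active = inhibition above a per-plate cutoff, the plate's mean sample inhibition plus 3 SD, cut at about 24% in these data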;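 also: 0% = DMSO plus EC80 ATP and 100% = DMSO alone without ATP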
CHO-K1 Ca PAM: counter-screen for M1 PAMs: effect in parental CHO-K1 cells; AID 602247; ATP EC20, Fluo-8 calcium fluorescence; 0% at ATP EC20, 100% at ATP max; activation, % at 3 µM; actives 0.02% (n = 360,000);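 active = activation above the run cutoff, the mean activation of all test compounds plus 3 SD, cut at about 40% in these data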;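 also: peak over basal fluorescence ratio in a 140 s read after ATP addition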
M1 ag parental: M1 agonist counterscreen hit in parental CHO-K1 cells | Fluo-8 calcium fluorescence; scaled to maximal ATP response, vehicle zero | AID 602248 | actives 0.48% (n = 360,000) | activation, % at 3 µM; in the data active = activation above about 15%;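 also: untransfected CHO-K1 host cells lacking M1 receptor as counterscreen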
M1 PAM: potentiates human M1 receptor response to acetylcholine; CHO-K1 hM1, Fluo-8 calcium fluorescence, ACh EC20; 0% = ACh EC20, 100% = maximal ACh; activation, % at 3 µM; actives 0.088% (n = 360,000); in the data active = activation above about 19%, passing the limit was not always enough
* marks the source's active call; other numbers are inactive results; x = no result shown.

SMILES	M1 ag	CHRM1 antagonist	CHO-K1 Ca antag	CHO-K1 Ca PAM	M1 ag parental	M1 PAM
CCOc1cc(C(=O)Nc2ccc(S(=O)(=O)NC3=NCCCCC3)cc2)cc(Br)c1OC	-4	-15	-3	-12	-1	-3
CC(C)Cc1nc(SCC(=O)N2CCCCC2)c2c(=O)n(C)c(=O)n(C)c2n1	-5	-12	-11	-2	2	7
Nc1sc(-c2ccccc2)n[n+]1Cc1cccc2cccnc12	-3	66*	-4	8	8	-25
C=CCn1c(SCC(=O)NCc2ccco2)nc2ccccc2c1=O	-13	100*	23	-13	0	-33
O=C(O)c1cccc2c1/C(=N/O)c1ccccc1-2	1	-21	-17	13	1	29*
O=C(NN1C(=O)NC2(CCCCC2)C1=O)c1ccc(-c2ccc(Cl)cc2)o1	-5	29*	-15	-6	1	-15
COc1cccc(C(c2nnnn2C2CCCCC2)N2CCN(C/C=C/c3ccccc3)CC2)c1OC (centres undefined)	-6	12	9	1	-1	-21
CCC(NCc1cccnc1)c1ccc(OC)c(OC)c1 (centres undefined)	5	-21	-12	24	0	22
O=C(Nc1ccc(Cl)c(Cl)c1)O/N=C/c1ccncc1	2	17	28*	1	12	-7
O=C(c1ccc(COCC(F)(F)F)o1)N1CCCC1	-2	-7	-16	14	0	4
CCN(CC(=O)Nc1ccc(NC(C)=O)cc1)C(=O)c1c(C)nn(-c2ccc(F)cc2)c1Cl	-3	30	-7	-10	4	-12
O=C(NCCCc1ccccc1)c1cc(COc2ccc(F)cc2Cl)on1	-5	15	-15	0	0	-11
CCOC(=O)/C(=C\C=C1/Sc2cc(OCC)c(OCC)cc2N1CC)C(C)=O	44*	24	18	-2	38*	-15
Cc1nn(-c2ccccc2)c(C)c1C(=O)OCC(=O)N(C)C1CCS(=O)(=O)C1 (centres undefined)	-11	-4	2	2	0	6
COc1cc2c(cc1CNC[C@H]1O[C@@H](n3cnc4c(N)ncnc43)[C@H](O)[C@@H]1O)OCO2	-4	2	-12	10	0	-3
Cc1cc(CSc2ccccc2)ccc1NC(=O)c1ccc(C)c([N+](=O)[O-])c1	-7	-12	-7	12	0	12
COc1ccc(C2C(C(=O)O)c3ccccc3C(=O)N2Cc2ccco2)cc1 (centres undefined)	-4	-8	-11	10	0	4
COc1ccc(NC(=O)COc2cccnc2[N+](=O)[O-])cc1OC	-6	-7	-29	18	2	7
COc1ccccc1C(=O)N1CCN(Cc2cn[nH]c2-c2ccc(F)cc2F)CC1	-5	-1	-12	27	1	3
COC(=O)c1c(C)nn(-c2ccc(F)c(Cl)c2)c1-c1cc(C)on1	-3	-9	-15	14	2	7
Cc1cc(C)cc(N(CC(=O)NCc2ccc(F)cc2)C(=O)c2snc(C(N)=O)c2N)c1	16*	-6	-7	15	1	11
CN(Cc1cccc(Cl)c1Cl)C(=O)c1ccccc1SCC(=O)N1CCCC1	-3	9	5	2	5	-4
CC(=O)Nc1ccc(SCCC2CCCCN2C)cc1 (centres undefined)	-12	25*	-5	-2	0	-19
O=C(CNC(=O)c1ccccc1)Oc1cccc(Cl)c1	-2	-10	-6	14	3	6
Cc1cc(C)c(S(N)(=O)=O)c(C)c1N(C)S(=O)(=O)c1ccccc1	-4	-4	-15	23	2	10
SMILES	M1 ag	CHRM1 antagonist	CHO-K1 Ca antag	CHO-K1 Ca PAM	M1 ag parental	M1 PAM
COc1cccc(CN(C(=O)/C=C/c2ccco2)C2CCS(=O)(=O)C2)c1 (centres undefined)	-1	-5	0	-13	0	2
Cc1ccc(C(=O)NNC(=S)NC(=O)c2ccc(Cl)cc2)cc1	98*	45*	9	-19	102*	-38
Cn1c(=O)oc2cc(S(=O)(=O)NCCC(=O)N3CCN(c4ccccc4F)CC3)ccc21	-4	11	-2	-7	3	-4
Cc1noc(C)c1C(=O)N(CC(=O)Nc1ccc(Cl)c(C(F)(F)F)c1)Cc1ccco1	-3	-1	15	-14	1	3
COc1cc2c(cc1NC(=O)CN(C)Cc1cccc(OC)c1OC)oc1ccccc12	-6	-2	-11	29	1	1
c1ccc(COc2ccc(CNCc3cccs3)cc2)cc1	-5	41*	-7	22	12	-23
CCC(C)NC(=O)CSc1nnc(-c2cc(OC)c(OC)c(OC)c2)c(-c2cc(OC)c(OC)c(OC)c2)n1 (centres undefined)	-9	-8	-10	-5	-1	3
CCN1C(Nc2ccccc2)=NC[C@@H]1CC(C)C	-11	9	-16	16	1	-4
COc1ccc(/C=C/C(=O)OCC(=O)Nc2cc(C(N)=O)cc(C(N)=O)c2)cc1	-7	-8	25*	-15	11	11
O=C(c1ccc(S(=O)(=O)Nc2ccccc2F)cc1)N1CCN(c2ccccn2)CC1	-5	51*	16	-13	4	-27
Cc1nnsc1C(=O)NC(C)c1ccccc1 (centres undefined)	4	-17	2	1	21*	5
O=C(Nc1ncccc1O)c1cccc(S(=O)(=O)N2CCCC2)c1	1	-16	26*	-12	0	10
CNC(C)C(=O)NC(C(=O)N1CCCC1C(=O)Nc1ccc2[nH]ccc2c1)C(C)C (centres undefined)	-3	-10	-12	22	1	3
COc1ccc(OC)c(NC(=O)c2cc(OC(C)=O)cc(C(=O)Nc3cc(OC)ccc3OC)c2)c1	2	-4	30*	-11	2	10
COc1cc2ccccc2cc1C(=O)Nc1ccc(Cl)cn1	-4	2	-4	2	0	-2
CCOC(=O)C1CCCN(Cc2nc(N)nc(Nc3ccccc3)n2)C1 (centres undefined)	31*	13	14	0	0	-9
Cn1c(CCC(=O)OCC(=O)Nc2ccc(Oc3ccccc3)cc2)nc(=O)c2ccccc21	-11	37*	0	10	1	-29
C=CCOc1ccc(/C=C/C(=O)OCC(=O)N(C)CC(=O)Nc2ccccc2Cl)cc1	-2	13	24*	-14	2	-5

Compound activity deposited in PubChem BioAssay by The Scripps Research Institute Molecular Screening Center.
